The values that follow come from PubChem BioAssay AID651640 (Broad Institute, 2012).

Values joined by “and” are separate entries in the source; they are usually repeats but may differ in a detail not shown here. Identical values can stand only once. Hit rate of the full screen: of about 350,000 compounds, about 6,000 (1.7%) were called active. Another 5% or so got no clear call; they are omitted. Rule as the data show it: active = CPE inhibition above about 20% (passing the limit was not always enough); inconclusive = no clear call, values can overlap the other calls; tested in BHK-21 cells. What follows is part of a selection rich in actives, with near analogues and random picks from the rest.

This test in a line: protection of cells from dengue 2 killing – plate reader, single concentration, primary screen (AID 651640).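 Also: 0% = median of neutral control wells and 100% = median of positive control wells.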 The following applies: DENV2-infected cells, cytopathic effect rescue, at 9.99 µM, active compounds read high. For orientation: Damage to the host cells serves as the signal in cytopathic effect assays.
On to `Cc1ccc2cc(C)c(N3CCN(c4ccc(F)cc4)CC3)nc2c1`, for which the CPE inhibition is -3.88% (inactive).

Consider `Cc1noc(C)c1NC(=O)Nc1cccc2c1O[C@H](CN(C)C(=O)Nc1c(C)noc1C)[C@@H](C)CN([C@@H](C)CO)C2=O`, for which the CPE inhibition is -1.85% (inactive).

For `COc1cc2c(=O)n(C)c3ccccc3c2cc1OC`, the CPE inhibition was 0.702% (inactive).

On to `Cc1cccc(-c2ccc([C@H]3[C@H](CO)N4CCCCN(S(=O)(=O)c5cn(C)cn5)C[C@@H]34)cc2)c1`, for which the CPE inhibition is -11.9% (inactive).

In the case of `CCC1(c2ccccc2)NC(=O)N(CC(=O)c2ccc3c(c2)OCO3)C1=O` (stereo not drawn), the CPE inhibition was 4.81% (inactive).

As to `CCCNC(=O)N1C[C@@H](O)COC[C@@H]2O[C@H](CC(=O)N3CCN(C)CC3)CC[C@H]21`, the CPE inhibition was 0.94% (inactive).

Take `N#Cc1cccc(-c2ccc([C@H]3[C@@H](CO)N4CCCCN(C(=O)Nc5ccccc5)C[C@H]34)cc2)c1`: the CPE inhibition was -9.56% (inactive).

Take `C[C@@H]1CN([C@H](C)CO)S(=O)(=O)c2ccc(Br)cc2O[C@@H]1CN(C)Cc1cncnc1`: the CPE inhibition is 19.1% (inactive).

For the compound `COc1ccc(S(=O)(=O)N2C[C@@H](O)COC[C@H]3O[C@H](CC(=O)N[C@H]4CCN(Cc5ccccc5)C4)CC[C@@H]32)cc1`, the CPE inhibition was 13.5% (inactive).

Take `c1ccc(-c2ccc(C3[C@@H]4CN(Cc5cccnc5)C[C@H]3N4)cc2)cc1` (stereo partly drawn): the CPE inhibition was -24.3% (inactive).

Consider `N#Cc1ccc(-c2ccc([C@@H]3[C@H]4CNC[C@@H]3N4Cc3cc(F)ccc3F)cc2)cc1`, for which the CPE inhibition is -0.209% (inactive).

For the compound `COC(=O)[C@@H]1[C@@H](CO)[C@@H]2Cn3c(ccc(-c4ccccc4F)c3=O)[C@@H]2N1CC1CCOCC1`, the CPE inhibition was -7.38% (inactive).

As to `Nc1[nH]c(C(=O)c2ccc(Br)cc2)c(-c2ccc3c(c2)OCO3)c1C(=O)NCCc1c[nH]c2ccccc12`, the CPE inhibition was 9.1% (inactive).

On to `COC(=O)CN1C(=O)[C@H]2[C@@H](C3CC3)N3C(=O)CN(Cc4ccc(-c5ccccc5)cc4)C(=O)[C@@]3(Cc3ccccc3)[C@H]2C1=O`, for which the CPE inhibition was 3.26% (inactive).

`O=C(O)c1ccccc1-c1cccc2nncn12`: the CPE inhibition is -0.993% (inactive).

Consider `O=C(C[C@@H]1CC[C@H]2[C@@H](COC[C@H](O)CN2C(=O)Nc2ccc(Cl)cc2)O1)NCC1CC1`, for which the CPE inhibition is 6.37% (inactive).

Turning to `C[C@H](CO)N1C[C@H](C)[C@@H](CN(C)C(=O)c2ccncc2)Oc2ncc(-c3ccncc3)cc2C1=O`, the CPE inhibition was 0.501% (inactive).

In the case of `O=C(CN1CCC(O)(c2cccc(C(F)(F)F)c2)CC1)NCCc1ccccc1`, the CPE inhibition is 24.3% (active).

As to `CC1CC(C)(C)NC(=S)N1CCC(=O)N1CCN(Cc2ccccc2)CC1` (stereo not drawn), the CPE inhibition was 16.6% (inactive).

With `C[C@H]1CN([C@@H](C)CO)C(=O)c2cc(C#Cc3ccc(F)cc3)cnc2O[C@@H]1CN(C)C(=O)Nc1ccc(F)cc1`, the CPE inhibition was -4.85% (inactive).

Turning to `C[C@H](CO)N1C[C@H](C)[C@H](CN(C)Cc2ccc(-c3ccccc3)cc2)Oc2ccc(NC(=O)Nc3ccc(F)cc3)cc2CC1=O`, the CPE inhibition was 33.6% (active).

In the case of `COc1ccc(CN2[C@@H](CO)[C@@H]3c4ccccc4N(C(=O)Nc4ccccc4)C[C@@H]32)cc1`, the CPE inhibition is -9.93% (inactive).

Turning to `Cc1ccccc1S(=O)(=O)N1[C@@H](c2cccc(Cl)c2)C(C(=O)O)=CC[C@H]1c1ccc(Cl)cc1`, the CPE inhibition was 6.18% (inactive).

For the compound `CCOc1ncccc1C(=O)NNC(=O)c1cccc(S(=O)(=O)Nc2ccccc2OC)c1`, the CPE inhibition is 23.7% (active).

Consider `CCS(=O)(=O)N1CC2(CN(Cc3ccccc3)[C@@H](CO)c3c2c2ccc(OC)cc2n3C)C1`, for which the CPE inhibition is 6.33% (inactive).

In the case of `O=C(CN1CCOCC1)NC[C@@H]1N[C@@H](CO)[C@@H]1c1ccc(-c2ccccc2)cc1`, the CPE inhibition is 29.8% (active).

Turning to `C[C@H](CO)N1C[C@H](C)[C@H](CN(C)C)Oc2ncc(/C=C/c3ccccc3)cc2C1=O`, the CPE inhibition was -2.89% (inactive) and -2.09% (inactive).

`CNC(=O)C[C@@H]1CC[C@H]2[C@H](COc3ccc(NC(=O)C4CC4)cc3C(=O)N2C)O1`: the CPE inhibition was -4.01% (inactive).

On to `COCC(=O)N1[C@H](CO)[C@H](c2ccccc2C2=CCCCC2)[C@@H]1C#N`, for which the CPE inhibition was 5.95% (inactive).

`CCCOC(=O)c1c(NC(=O)c2cnn3c2NC(c2ccccc2)CC3C(F)(F)F)sc2c1CCCC2` (stereo not drawn): the CPE inhibition is 84.1% (active).

As to `COc1cccc(-c2ccc3n(c2=O)C[C@@H]2[C@@H](CO)[C@H](C(=O)NC4CCC4)[C@H]3N2C)c1`, the CPE inhibition was -5.73% (inactive).

Consider `COc1ccc2sc(-c3ccccc3OC)c(-c3ccc(OCCN4CCCC4)cc3)c2c1`, for which the CPE inhibition is -8.2% (inactive).

As to `CN1C[C@H]2[C@@H](c3ccccc31)[C@@H](CO)N2C(=O)Nc1ccccc1`, the CPE inhibition is 58.5% (active).

As to `COCCN1C(=O)N[C@@H](CCc2ccccc2)[C@H](C(C)=O)[C@H]1C`, the CPE inhibition was -5.61% (inactive).

Regarding `CO[C@@H]1CN(C)C(=O)c2cc(NS(C)(=O)=O)ccc2OC[C@@H](C)N(C(=O)C2CCC2)C[C@@H]1C`, the CPE inhibition was 23.4% (active).

`C[C@@H]1CCCCO[C@H](CN(C)CC2CCCCC2)[C@H](C)CN([C@H](C)CO)C(=O)c2cc(NS(=O)(=O)c3ccc(F)cc3)ccc2O1`: the CPE inhibition is -1.47% (inactive).

Take `C[C@@H]1CN([C@@H](C)CO)C(=O)c2cc(C3=CCCC3)cnc2O[C@@H]1CN(C)C(=O)Cc1ccncc1`: the CPE inhibition was -2.39% (inactive).

For `COc1cccc(S(=O)(=O)N[C@H]2C=C[C@@H](CC(=O)NCc3ccccc3)O[C@@H]2CO)c1`, the CPE inhibition was -4.65% (inactive).

Turning to `Cc1ccc(S(=O)(=O)N2C[C@@H](C)[C@]3(C2)[C@H](O)[C@H](OC(=O)NCc2ccccc2)C[C@H]2C(=O)N(c4ccccc4)C(=O)[C@H]23)cc1`, the CPE inhibition is 31.2% (active).

Regarding `C[C@@H]1CN([C@H](C)CO)C(=O)c2cccc(NC(=O)Nc3ccc(F)cc3)c2O[C@@H]1CN(C)C(=O)Nc1ccc(C(F)(F)F)cc1`, the CPE inhibition is 2.25% (inactive).

With `COc1cccc(S(=O)(=O)N[C@H]2C=C[C@H](CC(=O)NCc3ccc(Cl)cc3)O[C@@H]2CO)c1`, the CPE inhibition is 23.8% (active).

For `NC(=O)c1ccc(Nc2ccc3nonc3c2[N+](=O)[O-])cc1`, the CPE inhibition was -0.407% (inactive).

With `Cc1ccc(S(=O)(=O)N2[C@@H](c3cccc(Cl)c3)C(C(=O)O)=CC[C@H]2c2ccc(Cl)c(Cl)c2)cc1`, the CPE inhibition is 40% (active).

Regarding `O=C(Nc1nnc(-c2ccccc2)o1)c1cc(-c2cccs2)nc2ccccc12`, the CPE inhibition was -13.1% (inactive).

Consider `CC(C)NC(=O)N1C[C@@H]2[C@H](c3ccccc31)[C@H](CO)N2C(=O)C1CCCC1`, for which the CPE inhibition was -6.09% (inactive).

For the compound `CCCCCCN1CCN(C2CN(Cc3cn(Cc4ccc(F)cc4)nn3)S(=O)(=O)C2)CC1` (stereo not drawn), the CPE inhibition is -0.218% (inactive).

Regarding `CO[C@H]1O[C@H](CO)[C@@H](OC(=O)Nc2ccc(C(F)(F)F)cc2)[C@H](OC(=O)Nc2ccc3c(c2)OCO3)[C@H]1OC(=O)Nc1ccc2c(c1)OCO2`, the CPE inhibition is 3.41% (inactive).

Consider `C[C@@H]1CN([C@@H](C)CO)C(=O)c2cc(NC(=O)Cc3ccccc3)ccc2O[C@H]1CN(C)CC1CC1`, for which the CPE inhibition is 31.5% (active).
